About 79,000 compounds went through this panel and 15% of them were active in at least one assay; those are over-represented in the sample as a whole. Unmarked numbers belong to inactive results. Active and inactive are the calls of the source. Rule as the data show it: active = growth inhibition above about 70%; inactive = the rest.
Columns and labels:
[1] = NCI Yeast Anticancer Drug Screen. Data for the rad52 strain (AID 147);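 also: 0% = growth of vehicle-treated control cultures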; details: S. cerevisiae rad52 mutant growth inhibition, stronger effect = higher value
Procedure, shortened: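 Compounds are applied to a genetically defined yeast strain lacking normal DNA damage repair, and inhibition of growth is expressed relative to cultures given vehicle only.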

[2] = NCI Yeast Anticancer Drug Screen. Data for the rad50EPP+ strain (AID 151);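 also: 0% = growth of vehicle-treated control cultures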; details: S. cerevisiae rad50 mutant strain, stronger effect = higher value
Procedure, shortened: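 Compounds were applied to the rad50EPP+ yeast strain, which bears a defined DNA repair alteration, and growth inhibition was determined relative to vehicle-treated cultures.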

[3] = NCI Yeast Anticancer Drug Screen. Data for the mgt1 strain (AID 153); details: S. cerevisiae mgt1 mutant growth inhibition, stronger effect = higher value
Procedure, shortened: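 Strain: mgt1 yeast, one of a set carrying defined DNA damage repair or cell cycle control alterations. Compound-treated growth compared with vehicle.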

[4] = NCI Yeast Anticancer Drug Screen. Data for the rad50 strain (AID 155);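 also: 0% = growth of vehicle-only cultures of the same strain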; details: S. cerevisiae rad50 strain growth inhibition, stronger effect = higher value
Procedure, shortened: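 A DNA repair-deficient yeast mutant serves as the test organism; compound-induced growth inhibition is calculated against vehicle-treated cells.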

[5] = NCI Yeast Anticancer Drug Screen. Data for the mec2-1 strain (AID 157); details: S. cerevisiae mec2-1 strain, stronger effect = higher value
Procedure, shortened: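 Strain: mec2-1 (DNA repair/cell cycle alteration). Compound exposure, then growth measured; inhibition expressed relative to vehicle.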

[6] = NCI Yeast Anticancer Drug Screen. Data for the rad14 strain (AID 159);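 also: 0% = growth of vehicle-treated control cultures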; details: S. cerevisiae rad14 strain growth inhibition, stronger effect = higher value
Procedure, shortened: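 Vehicle-treated cultures served as the baseline for growth inhibition of a DNA repair-mutant yeast strain exposed to each compound.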

[7] = NCI Yeast Anticancer Drug Screen. Data for the sgs1 mgt1 strain (AID 161);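 also: 0% = growth of cultures given vehicle only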; details: S. cerevisiae sgs1 mgt1 strain, stronger effect = higher value
Procedure, shortened: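 Inhibition of yeast growth, normalised to vehicle-treated controls, is reported for a strain bearing genetic alterations in DNA damage repair.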

[8] = NCI Yeast Anticancer Drug Screen. Data for the CLN2oe strain (AID 163);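 also: 0% = growth of vehicle-only control cultures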; details: S. cerevisiae CLN2oe strain, stronger effect = higher value
Procedure, shortened: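 Growth of a genetically modified yeast strain is measured after compound exposure and compared with cultures given vehicle alone.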

[9] = NCI Yeast Anticancer Drug Screen. Data for the cln2 rad14 strain (AID 165);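 also: 0% = growth equal to vehicle treated cultures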; details: S. cerevisiae cln2 rad14 strain, stronger effect = higher value
Procedure, shortened: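 Compounds are applied to the cln2 rad14 yeast strain, and growth is then compared with that of vehicle-treated cultures to give inhibition.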

[10] = NCI Yeast Anticancer Drug Screen. Data for the bub3 strain (AID 167); details: S. cerevisiae bub3 mutant strain, stronger effect = higher value
Procedure, shortened: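 Inhibition values come from growth of compound-treated mutant yeast normalised to vehicle-treated controls.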

[11] = NCI Yeast Anticancer Drug Screen. Data for the wt2 strain (AID 169);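 also: 0% = growth of vehicle-treated yeast cultures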; details: S. cerevisiae wt2 strain growth inhibition, stronger effect = higher value
Procedure, shortened: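 This strain belongs to a panel of yeast strains with defined genetic alterations in DNA damage repair or cell cycle control. Compounds are applied, and growth inhibition is measured against vehicle-treated cultures.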

[12] = NCI Yeast Anticancer Drug Screen. Data for the mlh1 strain (AID 171);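 also: 0% = growth of vehicle-treated control cultures of the same strain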; details: S. cerevisiae mlh1 strain growth inhibition, stronger effect = higher value
Procedure, shortened: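 Growth of the mutant yeast strain after compound exposure, expressed as inhibition relative to vehicle-only controls.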

[13] = NCI Yeast Anticancer Drug Screen. Data for the sgs1 strain (AID 173);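 also: 0% = growth of vehicle-only control cultures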; details: S. cerevisiae sgs1 mutant, stronger effect = higher value
Procedure, shortened: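 Growth of a yeast strain bearing a defined genetic alteration is measured after compound treatment. Inhibition is expressed relative to vehicle-only controls.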

[14] = NCI Yeast Anticancer Drug Screen. Data for the mlh1 rad18 strain (AID 175); details: S. cerevisiae mlh1 rad18 strain growth inhibition, stronger effect = higher value
Procedure, shortened: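 Read-out is yeast growth inhibition, calculated against vehicle-only controls. The compound was applied to a strain engineered with DNA damage repair alterations.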

[15] = NCI Yeast Anticancer Drug Screen. Data for the rad18 strain (AID 177); details: S. cerevisiae rad18 mutant growth inhibition, stronger effect = higher value
Procedure, shortened: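 Growth of the mutant yeast strain after compound exposure, normalised to vehicle-only cultures.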

[16] = at 5.0 µM (retest, dose inferred, filed as 0.5)
[17] = at 50.0 µM (retest, dose inferred, filed as 5.0)

In the case of `CO[C@@]12[C@H](COC(N)=O)C3=C(C(=O)C(C)=C(N)C3=O)N1C[C@@H]1N[C@@H]12`, the growth inhibition ([1]; at 1.2 µM) is reported as 7%, the growth inhibition ([1]; at 3.7 µM) is reported as 19% and the growth inhibition ([1]; at 11.0 µM) is reported as 55%. The growth inhibition ([1]; at 33.0 µM) was 83% (active), the growth inhibition ([1]; at 100.0 µM) was 92% (active) and the growth inhibition ([2]; at 1.2 µM) was -4%. It also gave a growth inhibition ([2]; at 3.7 µM) of 5%, a growth inhibition ([2]; at 11.0 µM) of 25% and a growth inhibition ([2]; at 33.0 µM) of 63%. The growth inhibition ([2]; at 100.0 µM) was 83% (active), the growth inhibition ([3]; at 1.2 µM) was -2% and the growth inhibition ([3]; at 3.7 µM) was 2%. The growth inhibition ([3]; at 11.0 µM) was 11%, the growth inhibition ([3]; at 33.0 µM) was 33% and the growth inhibition ([3]; at 100.0 µM) was 79% (active). The growth inhibition ([4]; at 1.2 µM) was 1%, the growth inhibition ([4]; at 3.7 µM) was 14% and the growth inhibition [4, 16] was 23%. The growth inhibition ([4]; at 11.0 µM) was 38%, the growth inhibition ([4]; at 33.0 µM) was 76% (active) and the growth inhibition [4, 17] was 72% (active). The growth inhibition ([4]; at 50.0 µM) was 65.3%, the growth inhibition ([4]; at 100.0 µM) was 91% (active) and the growth inhibition ([5]; at 1.2 µM) was 1%. The growth inhibition ([5]; at 3.7 µM) was 13%, the growth inhibition [5, 16] was 25% and the growth inhibition ([5]; at 11.0 µM) was 29%. The growth inhibition ([5]; at 33.0 µM) was 74% (active), the growth inhibition [5, 17] was 80% (active) and the growth inhibition ([5]; at 50.0 µM) was 63.9%. The growth inhibition ([5]; at 100.0 µM) was 91% (active), the growth inhibition ([6]; at 1.2 µM) was 6% and the growth inhibition ([6]; at 3.7 µM) was 17%. For the same compound, the growth inhibition ([6]; at 11.0 µM) was 39%, the growth inhibition ([6]; at 33.0 µM) was 76% (active) and the growth inhibition ([6]; at 100.0 µM) was 89% (active). The growth inhibition [7, 16] was 22%, the growth inhibition [7, 17] was 68% and the growth inhibition ([7]; at 50.0 µM) was 50.8%. The growth inhibition ([8]; at 1.2 µM) was -3%, the growth inhibition ([8]; at 3.7 µM) was 0% and the growth inhibition ([8]; at 11.0 µM) was 7%. For the same compound, the growth inhibition ([8]; at 33.0 µM) was 38%, the growth inhibition ([8]; at 100.0 µM) was 85% (active) and the growth inhibition [9, 16] was 7%. For the same compound, the growth inhibition [9, 17] was 57%, the growth inhibition ([9]; at 50.0 µM) was 48.8% and the growth inhibition ([10]; at 1.2 µM) was 1%. It also gave a growth inhibition ([10]; at 3.7 µM) of 3%, a growth inhibition [10, 16] of 29% and a growth inhibition ([10]; at 11.0 µM) of 7%. It also gave a growth inhibition ([10]; at 33.0 µM) of 26%, a growth inhibition [10, 17] of 49% and a growth inhibition ([10]; at 50.0 µM) of 25.4%. The growth inhibition ([10]; at 100.0 µM) was 67%, the growth inhibition ([11]; at 1.2 µM) was -1% and the growth inhibition ([11]; at 3.7 µM) was 4%. For the same compound, the growth inhibition ([11]; at 11.0 µM) was 15%, the growth inhibition ([11]; at 33.0 µM) was 51% and the growth inhibition ([11]; at 100.0 µM) was 86% (active). The growth inhibition ([12]; at 1.2 µM) was 1%, the growth inhibition ([12]; at 3.7 µM) was 7% and the growth inhibition ([12]; at 11.0 µM) was 21%. The growth inhibition ([12]; at 33.0 µM) was 55%, the growth inhibition ([12]; at 100.0 µM) was 84% (active) and the growth inhibition ([13]; at 1.2 µM) was 3%. The growth inhibition ([13]; at 3.7 µM) was 11%, the growth inhibition ([13]; at 11.0 µM) was 36% and the growth inhibition ([13]; at 33.0 µM) was 71% (active). The growth inhibition ([13]; at 100.0 µM) was 90% (active), the growth inhibition [14, 16] was 72% (active) and the growth inhibition [14, 17] was 92% (active). For the same compound, the growth inhibition ([14]; at 50.0 µM) was 71.7% (active), the growth inhibition ([15]; at 1.2 µM) was 20% and the growth inhibition ([15]; at 3.7 µM) was 60%. For the same compound, the growth inhibition ([15]; at 11.0 µM) was 84% (active), the growth inhibition ([15]; at 33.0 µM) was 93% (active) and the growth inhibition ([15]; at 100.0 µM) was 94% (active).

— PubChem BioAssay (NCI)
